According to PubChem BioAssay AID624167 (Sanford-Burnham Center for Chemical Genomics, 2012):

Assay: inhibition of PEG-3 promoter-driven reporter – cell-based, HeLa, luciferase, CREF/GAPDH counter-screen panel, dose response (AID 624167)
Conditions: CREF/GAPDH counter-screens; run 2, dose range 1, at 100 µM (top of the series)

Row | Compound | inhibition [%]
1 | CCc1ccn2cc(-c3ccc4c(c3)OCO4)nc2c1 | 97.5
2 | NC(C(=O)O)C1ON=C(Cl)C1O (stereo not drawn) | 70.1
3 | CCCCCCN1C=C/C(=C\C=C(C#N)C#N)c2ccccc21 | 22.9
4 | O=C(Nc1ccc(Cc2ccncc2)cc1)c1ccc([N+](=O)[O-])o1 | 95.3
5 | C/C(=N\NC(=O)c1c(C)nc2ccccn12)c1ccc(O)cc1O | 7.76
6 | COc1ccc(/C=C2/CCCC(CN(C)C)C2=O)cc1 (stereo not drawn) | 67.1
7 | O=C(Nc1ccccc1)c1nc[nH]c1C(=O)NCCCCCCNC(=O)c1[nH]cnc1C(=O)Nc1ccccc1 | 83
8 | O=C1C=CC(=O)N1c1ccc(-c2nc3ccccc3o2)cc1 | 90.3
9 | CC(/C=C/c1ccccc1)=N/NC(=O)c1cc([N+](=O)[O-])cc([N+](=O)[O-])c1 | 12.6
10 | CCOC(=O)c1c(SCCN2CCCCC2)n(-c2ccccc2)c(=S)n(-c2ccccc2)c1=O | 98
11 | COc1cc(Nc2c3ccccc3nc3ccccc23)cc(OC)c1OC | 100
12 | O=C(c1ccco1)N1CCN(C(c2ccccc2Cl)c2nnnn2Cc2cccs2)CC1 (stereo not drawn) | 72.3
13 | Cc1ccc(-n2c(N)c(C(=O)Nc3c(C)n(C)n(-c4ccccc4)c3=O)c3nc4ccccc4nc32)cc1 | 81.3
14 | O=C(N/N=C\c1c(O)ccc2ccccc12)c1ccc(Cn2cccn2)o1 | 34.2
15 | CN1C/C(=C/c2ccccc2[N+](=O)[O-])C(=O)/C(=C\c2ccccc2[N+](=O)[O-])C1 | 53.9
16 | Cc1ccc(C(C[N+](=O)[O-])Sc2ccc(N)cc2)cc1 (stereo not drawn) | 99.2
17 | CN1OC[C@@H]2CN(S(=O)(=O)c3cccc(C(F)(F)F)c3)[C@H](c3ccc(-c4cc5ccccc5o4)cc3)C[C@@H]21 | 70.9

Row | Compound | inhibition [%]
18 | O=C(CCn1cnc(-c2ccccc2)c1-c1ccccc1)N/N=C/c1ccccc1O | 55.9
19 | Cc1cccc(OCC(=O)NCC(=O)N/N=C/c2cc(Br)cc(Br)c2O)c1 | 74.4
20 | COc1cccc(/C=N/NC(=O)c2c(C)nc3ccc(Cl)cn23)c1O | -51.4
21 | CCc1ccc(/C=C2\SC(=S)N(CCCC(=O)NC3=NCCS3)C2=O)cc1 | 72.9
22 | O=C(O)c1ccc(N/N=C/c2ccc3c(c2)OCO3)cc1 | 97.7
23 | CCC(C)Cn1c(O)cc2nn(-c3nc4ccccc4s3)c(=O)c-2c1C (stereo not drawn) | 95.7
24 | O=C(N/N=C/c1ccc(Cl)c([N+](=O)[O-])c1)c1cc(-c2ccc3c4c(cccc24)CC3)n[nH]1 | 98.4
25 | C=C1CC2(OC1=O)c1ccccc1CCc1ccccc12 | 99.7
26 | COc1cc(/C=C2\SC(=Nc3ccccc3OC)NC2=O)ccc1O | 39.3
27 | O=C(O)c1ccc(N/N=C/c2ccc(OC(=O)c3cccc(Cl)c3)cc2)cc1 | 97.2
28 | CN(C)S(=O)(=O)c1ccc(-c2csc(N/N=C/c3ccc(O)cc3)n2)cc1 | 91.1
29 | Cc1ccccc1CNC(=O)C1CCCN(c2nnc(C)c3c(C)n(-c4ccccc4)nc23)C1 (stereo not drawn) | 94.8
30 | CC1=NOC(=O)/C1=C\c1ccc(-c2ccccc2Br)o1 | 98.7
31 | O=C(/C=C/c1ccc(Cl)c([N+](=O)[O-])c1)c1ccc(O)cc1 | 99.5
32 | O=C(COc1ccc2c(c1)CCC2)Nc1ccccn1 | 94.9
33 | O=C(O)c1ccc(CN2C(=O)c3cccc4c([N+](=O)[O-])ccc(c34)C2=O)cc1 | 100
